# Data published in the supplement of paper PMC8728848.
# This is one part of a sample in which the strongest signals are shown more often than they occur.
# B1: GroEL (Clostridium difficile), Q18CT5 (protein)
# chain: MAKEIKFSEETRRALEAGVNKLADTVKVTLGPKGRNVILDKKFGSPLITNDGVTIAKEIELEDRFENMGAQLVKEVATKTNDVAGDGTTTATVLAQAIIREGLKNVTAGANPILLRKGIQKAVTVAVEELKNQSRIVETQEAISQVASISAGDEEVGKLIAEAMEIVGKDGVITVEESQTMNTELDAVEGMQFDRGFVSAYMVTDVDKMEAVLNDPYILITDKKISNIQELLPVLEQIVQQGKKLLIIAEDVEGEALSTLVVNKLRGTFDVVAVKAPGFGDRRKEMLQDIAILTGAQVISEELGYDLKEADLSMLGRASSVKVTKESTTIVDGSGDKKAIEDRVTQIKHQVEQTTSDFDREKLMERLAKLAGGVAVVKVGAATEVELKERKLRIEDALNATRAAVEEGIVAGGGTAFVSVIPAIGTLIESLEGEVKLGAQIVKKALEEPLRQIAINAGLEGAVIVQNVVNSEAETGFDALNEKYVNMIEAGIVDPTKVSRSALQNAASIASTFLTTEAAVADLPEKEDAGMPGMGGGMPGMM
# Assays:
# Assay in all cases: glycan array binding signal (z-score within array); higher = stronger binding
# Conditions in all cases: glycan notation: IUPAC condensed, linker removed
# [1] = molecular target: Fuc(a1-2)Gal(b1-3)GalNAc(a1-3)[Fuc(a1-2)]Gal(b1-4)GlcNAc
# Method in brief: (§1)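 Columns mapping to the same glycan were averaged after glycan names were converted to IUPAC-condensed notation. The data come from 3228 arrays in the Consortium for Functional Glycomics database, limited to those with an available protein sequence. Binding is reported as a within-array Z-score averaged across arrays of one protein sequence and across linkers.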
# [2] = molecular target: Fuc(a1-2)Gal(b1-3)GlcNAc(b1-2)Man(a1-3)[Fuc(a1-2)Gal(b1-3)GlcNAc(b1-2)Man(a1-6)]Man(b1-4)GlcNAc(b1-4)GlcNAc
# Method in brief: as §1
# [3] = molecular target: Fuc(a1-2)Gal(b1-4)GlcNAc(b1-2)Man(a1-3)[Fuc(a1-2)Gal(b1-4)GlcNAc(b1-2)Man(a1-6)]Man(b1-4)GlcNAc(b1-4)GlcNAc
# Method in brief: as §1
# [4] = molecular target: Fuc(a1-2)Gal(b1-4)GlcNAc(b1-3)Gal(b1-4)GlcNAc(b1-3)Gal(b1-4)GlcNAc
# Method in brief: as §1
# [5] = molecular target: Fuc(a1-2)Gal6S(b1-3)GlcNAc6S
# Method in brief: as §1
# [6] = molecular target: Gal(a1-3)Gal(b1-4)[Fuc(a1-3)]GlcNAc(b1-2)Man(a1-3)[Gal(a1-3)Gal(b1-4)[Fuc(a1-3)]GlcNAc(b1-2)Man(a1-6)]Man(b1-4)GlcNAc(b1-4)GlcNAc
# Method in brief: as §1
# Gal(a1-4)Gal(b1-4)Glc = molecular target: Gal(a1-4)Gal(b1-4)Glc
# Method in brief: as §1
# [7] = molecular target: Gal(a1-4)Gal(b1-4)GlcNAc(b1-2)Man(a1-3)[Gal(a1-4)Gal(b1-4)GlcNAc(b1-2)Man(a1-6)]Man(b1-4)GlcNAc(b1-4)GlcNAc
# Method in brief: as §1
# Gal(b1-3)Gal(b1-4)GlcNAc = molecular target: Gal(b1-3)Gal(b1-4)GlcNAc
# Method in brief: as §1
# [8] = molecular target: Gal(b1-3)GalNAc(a1-3)[Fuc(a1-2)]Gal(b1-4)Glc
# Method in brief: as §1
# Gal(b1-4)Glc6S = molecular target: Gal(b1-4)Glc6S
# Method in brief: as §1
# [9] = molecular target: Gal(b1-4)GlcNAc(b1-2)Man(a1-3)[Gal(b1-4)GlcNAc(b1-2)Man(a1-6)]Man(b1-4)GlcNAc(b1-4)GlcNAc
# Method in brief: as §1
# [10] = molecular target: Gal(b1-4)GlcNAc(b1-2)[Gal(b1-4)GlcNAc(b1-4)]Man(a1-3)[Gal(b1-4)GlcNAc(b1-2)Man(a1-6)]Man(b1-4)GlcNAc(b1-4)GlcNAc
# Method in brief: as §1
# [11] = molecular target: Gal(b1-4)GlcNAc(b1-2)[Gal(b1-4)GlcNAc(b1-6)]Man(a1-6)[GlcNAc(b1-4)][Gal(b1-4)GlcNAc(b1-2)[Gal(b1-4)GlcNAc(b1-4)]Man(a1-3)]Man(b1-4)GlcNAc(b1-4)[Fuc(a1-6)]GlcNAc
# Method in brief: as §1
# [12] = molecular target: Gal(b1-4)GlcNAc(b1-3)Gal(b1-4)GlcNAc(b1-3)Gal(b1-4)GlcNAc(b1-2)Man(a1-3)[Gal(b1-4)GlcNAc(b1-3)Gal(b1-4)GlcNAc(b1-3)Gal(b1-4)GlcNAc(b1-2)Man(a1-6)]Man(b1-4)GlcNAc(b1-4)[Fuc(a1-6)]GlcNAc
# Method in brief: as §1
# [13] = molecular target: Gal(b1-4)GlcNAc(b1-3)Gal(b1-4)GlcNAc(b1-3)Gal(b1-4)GlcNAc(b1-2)[Gal(b1-4)GlcNAc(b1-3)Gal(b1-4)GlcNAc(b1-3)Gal(b1-4)GlcNAc(b1-6)]Man(a1-6)[Gal(b1-4)GlcNAc(b1-3)Gal(b1-4)GlcNAc(b1-3)Gal(b1-4)GlcNAc(b1-2)Man(a1-3)]Man(b1-4)GlcNAc(b1-4)[Fuc(a1-6)]GlcNAc
# Method in brief: as §1
# [14] = molecular target: Gal(b1-4)GlcNAc(b1-3)Gal(b1-4)GlcNAc(b1-3)Gal(b1-4)GlcNAc(b1-3)Gal(b1-4)GlcNAc(b1-3)Gal(b1-4)GlcNAc(b1-2)[Gal(b1-4)GlcNAc(b1-3)Gal(b1-4)GlcNAc(b1-3)Gal(b1-4)GlcNAc(b1-3)Gal(b1-4)GlcNAc(b1-3)Gal(b1-4)GlcNAc(b1-6)]Man(a1-6)[Gal(b1-4)GlcNAc(b1-3)Gal(b1-4)GlcNAc(b1-3)Gal(b1-4)GlcNAc(b1-3)Gal(b1-4)GlcNAc(b1-3)Gal(b1-4)GlcNAc(b1-2)Man(a1-3)]Man(b1-4)GlcNAc(b1-4)[Fuc(a1-6)]GlcNAc
# Method in brief: as §1
# [15] = molecular target: Gal(b1-4)GlcNAc(b1-3)Gal(b1-4)GlcNAc(b1-6)[Gal(b1-3)]GalNAc
# Method in brief: as §1
# [16] = molecular target: Gal(b1-4)GlcNAc(b1-3)Gal(b1-4)[Fuc(a1-3)]GlcNAc(b1-3)Gal(b1-4)[Fuc(a1-3)]GlcNAc
# Method in brief: as §1
# [17] = molecular target: Gal(b1-4)GlcNAc(b1-3)GalNAc
# Method in brief: as §1
# Gal3S(b1-3)GalNAc = molecular target: Gal3S(b1-3)GalNAc
# Method in brief: as §1
# [18] = molecular target: Gal3S(b1-3)[Fuc(a1-4)]GlcNAc
# Method in brief: as §1
# [19] = molecular target: Gal3S(b1-4)[Fuc(a1-3)]Glc6S
# Method in brief: as §1
# Gal3S4S(b1-4)GlcNAc = molecular target: Gal3S4S(b1-4)GlcNAc
# Method in brief: as §1
# Glc(b1-6)Glc = molecular target: Glc(b1-6)Glc
# Method in brief: as §1
# [20] = molecular target: GlcNAc(a1-4)Gal(b1-4)GlcNAc(b1-3)Gal(b1-4)Glc
# Method in brief: as §1
# GlcNAc(b1-3)Gal = molecular target: GlcNAc(b1-3)Gal
# Method in brief: as §1
# [21] = molecular target: GlcNAc(b1-3)[GlcNAc(b1-4)][GlcNAc(b1-6)]GlcNAc
# Method in brief: as §1
# [22] = molecular target: Man(a1-3)[Man(a1-6)]Man(a1-6)[Man(a1-3)]Man(b1-4)GlcNAc(b1-4)GlcNAc
# Method in brief: as §1
# [23] = molecular target: Neu5Ac(a2-3)Gal(b1-3)GlcNAc(b1-2)Man
# Method in brief: as §1
# [24] = molecular target: Neu5Ac(a2-3)Gal(b1-3)GlcNAc(b1-3)Gal(b1-3)GlcNAc
# Method in brief: as §1
# [25] = molecular target: Neu5Ac(a2-3)Gal(b1-3)GlcNAc(b1-3)GalNAc
# Method in brief: as §1
# [26] = molecular target: Neu5Ac(a2-3)Gal(b1-3)GlcNAc(b1-4)Gal(b1-4)Glc
# Method in brief: as §1
# Neu5Ac(a2-3)Gal(b1-4)Glc = molecular target: Neu5Ac(a2-3)Gal(b1-4)Glc
# Method in brief: as §1
# [27] = molecular target: Neu5Ac(a2-3)Gal(b1-4)GlcNAc(b1-2)Man
# Method in brief: as §1
# [28] = molecular target: Neu5Ac(a2-3)Gal(b1-4)GlcNAc(b1-6)GalNAc
# Method in brief: as §1
# Neu5Ac(a2-6)Gal(b1-4)Glc = molecular target: Neu5Ac(a2-6)Gal(b1-4)Glc
# Method in brief: as §1
# [29] = molecular target: Neu5Ac(a2-6)Gal(b1-4)GlcNAc(b1-2)Man(a1-6)Man(b1-4)GlcNAc(b1-4)GlcNAc
# Method in brief: as §1
# [30] = molecular target: Neu5Ac(a2-6)Gal(b1-4)GlcNAc(b1-2)Man(a1-6)[GlcNAc(b1-2)Man(a1-3)]Man(b1-4)GlcNAc(b1-4)GlcNAc
# Method in brief: as §1
# [31] = molecular target: Neu5Ac(a2-6)Gal(b1-4)GlcNAc(b1-3)[Neu5Ac(a2-6)Gal(b1-4)GlcNAc(b1-6)]GalNAc
# Method in brief: as §1
# [32] = molecular target: Neu5Ac(a2-8)Neu5Ac(a2-8)Neu5Ac(a2-3)[GalNAc(b1-4)]Gal(b1-4)Glc
# Method in brief: as §1
# [33] = molecular target: Neu5Gc(a2-3)Gal(b1-4)[Fuc(a1-3)]GlcNAc
# Method in brief: as §1
# [34] = molecular target: Neu5Gc(a2-6)Gal(b1-4)GlcNAc
# Method in brief: as §1
# [35] = molecular target: Neu5Gc(a2-8)Neu5Gc(a2-3)Gal(b1-4)GlcNAc
# Method in brief: as §1
binder,measurement,setting,value
B1,glycan array binding signal (z-score),[1],-0.541
same,glycan array binding signal (z-score),[2],3.73
same,glycan array binding signal (z-score),[3],2.28
same,glycan array binding signal (z-score),[4],0.143
same,glycan array binding signal (z-score),[5],-0.399
same,glycan array binding signal (z-score),[6],-0.924
same,glycan array binding signal (z-score),Gal(a1-4)Gal(b1-4)Glc,2.58
same,glycan array binding signal (z-score),[7],0.083
same,glycan array binding signal (z-score),Gal(b1-3)Gal(b1-4)GlcNAc,-0.843
same,glycan array binding signal (z-score),[8],3.31
same,glycan array binding signal (z-score),Gal(b1-4)Glc6S,0.425
same,glycan array binding signal (z-score),[9],0.454
same,glycan array binding signal (z-score),[10],2.79
same,glycan array binding signal (z-score),[11],-1
same,glycan array binding signal (z-score),[12],0.085
same,glycan array binding signal (z-score),[13],3.44
same,glycan array binding signal (z-score),[14],1.02
same,glycan array binding signal (z-score),[15],2.77
same,glycan array binding signal (z-score),[16],-1.13
same,glycan array binding signal (z-score),[17],-0.517
same,glycan array binding signal (z-score),Gal3S(b1-3)GalNAc,2.59
same,glycan array binding signal (z-score),[18],-0.243
same,glycan array binding signal (z-score),[19],3.51
same,glycan array binding signal (z-score),Gal3S4S(b1-4)GlcNAc,-0.674
same,glycan array binding signal (z-score),Glc(b1-6)Glc,3.22
same,glycan array binding signal (z-score),[20],0.659
same,glycan array binding signal (z-score),GlcNAc(b1-3)Gal,0.995
same,glycan array binding signal (z-score),[21],-0.786
same,glycan array binding signal (z-score),[22],3.99
same,glycan array binding signal (z-score),[23],-0.056
same,glycan array binding signal (z-score),[24],-0.917
same,glycan array binding signal (z-score),[25],0.139
same,glycan array binding signal (z-score),[26],2.65
same,glycan array binding signal (z-score),Neu5Ac(a2-3)Gal(b1-4)Glc,0.753
same,glycan array binding signal (z-score),[27],0.243
same,glycan array binding signal (z-score),[28],-0.601
same,glycan array binding signal (z-score),Neu5Ac(a2-6)Gal(b1-4)Glc,0.455
same,glycan array binding signal (z-score),[29],-0.426
same,glycan array binding signal (z-score),[30],-0.085
same,glycan array binding signal (z-score),[31],-1.37
same,glycan array binding signal (z-score),[32],-0.254
same,glycan array binding signal (z-score),[33],-0.437
same,glycan array binding signal (z-score),[34],1.41
same,glycan array binding signal (z-score),[35],-0.482
